The supplement of paper PMC10849652
The full data set covers some 7,900 targets. This sample favours those with a hit. About 0.6% of all pairs of compound and target were hits.

Legend:
Assay in all cases: log2 fold change, soluble protein after heating vs DMSO (PISA); higher = thermal stabilisation; K562 cells, 10 uM, 30 min; active = over 0.2 and 3.5 SD of the protein, either way, in both replicates (recomputed)
[1] = compound: Cc1ccc(NC(=O)c2ccc(CN3CC[C@H](N(C)C)C3)c(C(F)(F)F)c2)cc1Nc1nccc(-c2cncnc2)n1 [bafetinib]
Procedure, shortened: (§1)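 Values are thermal stability changes relative to control samples and are taken from duplicates. They are stated as log2 fold changes. Before quantification by TMTpro 16plex LC-MS/MS with equalised channel sums, K562 cells at 2×10^6 cells/mL were treated with 10 μM compound for 30 min, heated in aliquots for 3 min across 48°C-58°C, pooled, extracted in PBS with 0.5% NP-40 at 4°C, and centrifuged at 21,000xg for 90 min to give the soluble supernatant.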

[2] = compound: Cc1cccc(CC(=O)N2CCc3c2ccc(-c2cn(C)c4ncnc(N)c24)c3F)n1
Procedure, shortened: as §1

[3] = compound: Cc1cn(-c2cc(NC(=O)c3ccc(C)c(Nc4nccc(-c5cccnc5)n4)c3)cc(C(F)(F)F)c2)cn1 [nilotinib]
Procedure, shortened: as §1

[4] = compound: Cc1nc(Nc2n[nH]c3c2CN(C(=O)N[C@H](CN(C)C)c2ccccc2)C3(C)C)c2sccc2n1
Procedure, shortened: as §1

[5] = compound: Cc1nc(Nc2ncc(C(=O)Nc3c(C)cccc3Cl)s2)cc(N2CCN(CCO)CC2)n1 [dasatinib]
Procedure, shortened: as §1

[6] = compound: Cc1ncc(-c2ccnc(Nc3ccc(S(C)(=O)=O)cc3)n2)n1C(C)C
Procedure, shortened: as §1

[7] = compound: Cn1cc(-c2ccc3c(c2)CCN3C(=O)Cc2cccc(C(F)(F)F)c2)c2c(N)ncnc21
Procedure, shortened: as §1

[8] = compound: Cn1cc(-c2ccc3nnc(C(F)(F)c4ccc5ncccc5c4)n3n2)cn1
Procedure, shortened: as §1

[9] = compound: Cn1cncc1[C@@](N)(c1ccc(Cl)cc1)c1ccc2c(c1)c(-c1cccc(Cl)c1)cc(=O)n2C [tipifarnib]
Procedure, shortened: as §1

[10] = compound: FC(F)(F)c1ccc(/C=C/c2nc(COc3ccc(CCCCn4ccnn4)cc3)co2)cc1 [mubritinib]
Procedure, shortened: as §1

[11] = compound: NC(=O)Nc1cc(-c2cccc(F)c2)sc1C(=O)N[C@H]1CCCNC1
Procedure, shortened: as §1

[12] = compound: NC(=O)c1cnc(N[C@@H]2CCCC[C@@H]2N)nc1Nc1cccc(-n2nccn2)c1
Procedure, shortened: as §1

[13] = compound: NC1(c2ccc(-c3nc4ccn5c(=O)[nH]nc5c4cc3-c3ccccc3)cc2)CCC1
Procedure, shortened: as §1

[14] = compound: NCC(=O)Nc1ccc(-n2nc(C(F)(F)F)cc2-c2ccc3c(ccc4ccccc43)c2)cc1
Procedure, shortened: as §1

[15] = compound: Nc1ccccc1NC(=O)c1ccc(CNC(=O)OCc2cccnc2)cc1 [entinostat]
Procedure, shortened: as §1

[16] = compound: O=C(CCCCCCC(=O)Nc1ccccc1)NO [vorinostat]
Procedure, shortened: as §1

[17] = compound: O=C(CCCCCCNC(=O)c1cnc(N(c2ccccc2)c2ccccc2Cl)nc1)NO [citarinostat]
Procedure, shortened: as §1

[18] = compound: O=C(O)c1ccc2c(c1)nc(Nc1cccc(Cl)c1)c1ccncc12 [silmitasertib]
Procedure, shortened: as §1

[19] = compound: O=C1NC(=O)C(c2cnc3ccccn23)=C1c1cn2c3c(cc(F)cc13)CN(C(=O)N1CCCCC1)CC2
Procedure, shortened: as §1

[20] = compound: c1cc(OCCN2CCCCC2)cc(-c2n[nH]c3ccc(-c4nnc[nH]4)cc23)c1
Procedure, shortened: as §1

Measured: log2 fold change

GALNT1 (UniProt Q10472)
inactive: [1] -0.053 | [2] -0.065 | [3] -0.059 | [4] 0.014 | [5] 0.014 | [6] 0.142 | [7] 0.1 | [8] -0.093 | [9] 0.019 | [10] 0.029 | [11] -0.016 | [12] -0.012 | [13] -0.068 | [14] -0.016 | [15] -0.027 | [16] 0.067 | [17] 0.011 | [18] -0.007 | [19] -0.121 | [20] 0.046

GOLGB1 isoform 2 (UniProt Q14789)
inactive: [1] -0.022 | [2] -0.03 | [3] -0.054 | [4] 0.018 | [5] 0.08 | [6] -0.078 | [7] -0.077 | [8] 0 | [9] 0.014 | [10] 0.017 | [11] 0.106 | [12] -0.062 | [13] -0.044 | [14] 0.026 | [15] 0.024 | [16] -0.019 | [17] -0.008 | [18] 0.009 | [19] 0.039 | [20] 0.167

ICAM1 (UniProt P05362)
Sequence of UniProt P05362 (P05362 whole entry, looked up): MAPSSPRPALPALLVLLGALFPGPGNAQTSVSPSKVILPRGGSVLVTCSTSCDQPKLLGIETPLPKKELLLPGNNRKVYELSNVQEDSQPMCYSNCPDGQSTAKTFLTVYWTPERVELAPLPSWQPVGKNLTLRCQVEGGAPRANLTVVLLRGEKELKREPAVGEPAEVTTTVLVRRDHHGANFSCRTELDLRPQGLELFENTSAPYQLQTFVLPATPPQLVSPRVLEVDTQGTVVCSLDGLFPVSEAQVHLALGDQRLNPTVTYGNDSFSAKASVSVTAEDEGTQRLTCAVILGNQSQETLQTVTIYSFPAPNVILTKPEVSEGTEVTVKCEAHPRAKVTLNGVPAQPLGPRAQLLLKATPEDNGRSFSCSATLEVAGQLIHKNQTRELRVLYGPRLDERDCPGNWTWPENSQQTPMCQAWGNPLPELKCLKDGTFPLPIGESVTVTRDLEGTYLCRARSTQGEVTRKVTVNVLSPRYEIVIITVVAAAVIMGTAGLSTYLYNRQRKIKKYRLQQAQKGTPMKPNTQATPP
inactive: [1] 0.031 | [2] -0.024 | [3] 0.055 | [4] 0.051 | [5] -0.01 | [6] -0.019 | [7] 0.048 | [8] -0.006 | [9] 0.019 | [10] 0.046 | [11] 0.016 | [12] 0.109 | [13] 0.087 | [14] 0.008 | [15] -0.026 | [16] -0.008 | [17] 0.024 | [18] -0.028 | [19] -0.07 | [20] -0.06

HOMER1 (UniProt Q86YM7)
Sequence of UniProt Q86YM7 (Q86YM7 whole entry, looked up): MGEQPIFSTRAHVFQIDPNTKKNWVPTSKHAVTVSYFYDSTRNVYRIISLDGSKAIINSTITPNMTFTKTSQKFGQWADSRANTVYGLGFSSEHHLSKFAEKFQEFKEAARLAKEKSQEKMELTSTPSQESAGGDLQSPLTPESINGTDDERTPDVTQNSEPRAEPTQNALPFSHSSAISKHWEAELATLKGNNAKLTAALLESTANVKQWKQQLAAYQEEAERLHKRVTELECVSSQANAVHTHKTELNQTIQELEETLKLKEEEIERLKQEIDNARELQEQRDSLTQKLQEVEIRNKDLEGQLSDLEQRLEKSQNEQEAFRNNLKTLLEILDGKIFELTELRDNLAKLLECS
inactive: [1] -0.016 | [2] -0.002 | [3] -0.02 | [4] 0.046 | [5] -0.054 | [6] -0.008 | [7] 0.003 | [8] 0.117 | [9] -0.031 | [10] 0.089 | [11] 0.058 | [12] 0.007 | [13] -0.014 | [14] 0.032 | [15] 0.049 | [16] 0.059 | [17] 0.013 | [18] 0.119 | [19] 0.013 | [20] 0.024

GPKOW (UniProt Q92917)
Sequence of UniProt Q92917 (Q92917 whole entry, looked up): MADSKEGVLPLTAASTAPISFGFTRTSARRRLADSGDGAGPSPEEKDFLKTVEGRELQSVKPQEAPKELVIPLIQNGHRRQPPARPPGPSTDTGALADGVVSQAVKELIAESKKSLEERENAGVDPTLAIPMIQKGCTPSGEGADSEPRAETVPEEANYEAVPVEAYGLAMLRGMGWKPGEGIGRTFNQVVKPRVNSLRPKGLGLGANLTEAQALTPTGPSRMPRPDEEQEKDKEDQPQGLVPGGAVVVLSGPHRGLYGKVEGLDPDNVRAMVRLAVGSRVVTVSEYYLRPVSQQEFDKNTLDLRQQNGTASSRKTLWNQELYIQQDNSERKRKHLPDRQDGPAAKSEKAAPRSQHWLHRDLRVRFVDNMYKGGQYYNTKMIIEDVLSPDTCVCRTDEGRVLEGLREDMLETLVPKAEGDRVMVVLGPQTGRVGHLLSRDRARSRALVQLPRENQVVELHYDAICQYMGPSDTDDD
inactive: [1] -0.025 | [2] 0.086 | [3] -0.057 | [4] -0.207 | [6] -0.025 | [7] 0.114 | [8] 0.139 | [9] -0.071 | [10] 0.126 | [11] -0.014 | [12] 0 | [13] -0.096 | [14] -0.216 | [15] 0.042 | [16] 0.122 | [17] 0.048 | [18] -0.078 | [19] -0.061 | [20] -0.01
active: [5] -0.326

GLS (UniProt O94925)
Sequence of UniProt O94925 (O94925 whole entry, looked up): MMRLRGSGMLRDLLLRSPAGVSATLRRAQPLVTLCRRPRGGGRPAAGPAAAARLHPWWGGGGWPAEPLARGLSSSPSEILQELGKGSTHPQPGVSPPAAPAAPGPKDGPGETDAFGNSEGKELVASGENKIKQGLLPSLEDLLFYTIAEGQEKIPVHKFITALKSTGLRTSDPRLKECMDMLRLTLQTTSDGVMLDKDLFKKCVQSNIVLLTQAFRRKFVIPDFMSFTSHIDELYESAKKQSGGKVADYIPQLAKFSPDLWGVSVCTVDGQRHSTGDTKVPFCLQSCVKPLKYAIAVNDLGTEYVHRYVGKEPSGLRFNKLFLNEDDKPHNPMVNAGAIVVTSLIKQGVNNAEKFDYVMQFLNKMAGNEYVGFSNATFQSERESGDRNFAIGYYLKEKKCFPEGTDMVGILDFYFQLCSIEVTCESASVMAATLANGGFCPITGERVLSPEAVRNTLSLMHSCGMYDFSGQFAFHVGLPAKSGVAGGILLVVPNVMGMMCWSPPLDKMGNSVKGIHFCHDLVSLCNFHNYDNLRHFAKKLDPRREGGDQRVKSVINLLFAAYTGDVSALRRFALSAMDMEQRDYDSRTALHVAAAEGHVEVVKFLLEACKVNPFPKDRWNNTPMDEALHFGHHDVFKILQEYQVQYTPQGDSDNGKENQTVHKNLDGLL
inactive: [1] -0.021 | [2] 0.025 | [3] -0.095 | [4] -0.069 | [5] -0.154 | [6] 0.009 | [7] -0.081 | [8] 0.003 | [9] -0.071 | [10] -0.285 | [11] -0.019 | [12] 0.152 | [13] -0.157 | [14] -0.093 | [15] 0.039 | [16] 0.022 | [17] 0.068 | [18] 0.008 | [19] -0.193 | [20] -0.032

GUK1 isoform 2 (UniProt Q16774)
Sequence of UniProt Q16774 (Q16774 whole entry, looked up): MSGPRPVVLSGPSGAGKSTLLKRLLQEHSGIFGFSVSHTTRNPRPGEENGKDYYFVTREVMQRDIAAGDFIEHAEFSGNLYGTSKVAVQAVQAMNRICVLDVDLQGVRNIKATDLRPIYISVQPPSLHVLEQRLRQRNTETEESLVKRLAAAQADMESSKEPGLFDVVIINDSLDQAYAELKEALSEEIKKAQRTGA
active: [10] 0.397
inactive: [1] 0.134 | [2] 0.053 | [3] 0.226 | [4] -0.056 | [5] -0.109 | [6] 0.054 | [7] 0.058 | [8] -0.007 | [9] -0.15 | [11] -0.126 | [12] -0.029 | [13] -0.059 | [14] -0.064 | [15] 0.065 | [16] -0.002 | [17] 0.031 | [18] 0.044 | [19] -0.094 | [20] 0.122

GTF3C4 (UniProt Q9UKN8)
Sequence of UniProt Q9UKN8 (Q9UKN8 whole entry, looked up): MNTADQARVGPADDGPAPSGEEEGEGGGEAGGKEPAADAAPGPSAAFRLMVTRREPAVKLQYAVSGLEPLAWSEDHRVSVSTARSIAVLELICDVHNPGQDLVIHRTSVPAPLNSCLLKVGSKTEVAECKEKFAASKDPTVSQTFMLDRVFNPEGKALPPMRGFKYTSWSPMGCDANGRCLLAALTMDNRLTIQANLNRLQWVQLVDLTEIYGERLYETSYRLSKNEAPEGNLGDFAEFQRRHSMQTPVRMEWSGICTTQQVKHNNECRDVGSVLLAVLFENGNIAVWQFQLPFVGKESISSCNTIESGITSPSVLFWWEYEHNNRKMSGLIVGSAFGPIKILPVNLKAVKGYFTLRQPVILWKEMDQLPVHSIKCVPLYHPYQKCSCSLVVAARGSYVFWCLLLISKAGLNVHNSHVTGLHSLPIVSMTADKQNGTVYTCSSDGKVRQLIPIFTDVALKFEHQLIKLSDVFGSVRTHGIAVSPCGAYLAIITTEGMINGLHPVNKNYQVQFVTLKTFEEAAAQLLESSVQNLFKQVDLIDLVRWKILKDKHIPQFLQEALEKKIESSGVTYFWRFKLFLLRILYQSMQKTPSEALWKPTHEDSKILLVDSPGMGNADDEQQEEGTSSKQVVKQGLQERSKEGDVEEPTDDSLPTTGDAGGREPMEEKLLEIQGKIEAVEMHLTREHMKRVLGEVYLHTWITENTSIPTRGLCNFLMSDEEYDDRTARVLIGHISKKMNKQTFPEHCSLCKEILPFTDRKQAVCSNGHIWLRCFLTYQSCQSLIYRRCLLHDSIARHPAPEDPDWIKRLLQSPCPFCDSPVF
inactive: [1] -0.065 | [2] 0.019 | [3] -0.034 | [4] -0.069 | [5] -0.024 | [6] 0.036 | [7] -0.017 | [8] -0.007 | [9] 0.014 | [10] 0.01 | [11] -0.015 | [12] -0.012 | [13] -0.077 | [14] -0.04 | [15] 0.024 | [16] -0.103 | [17] 0.04 | [18] 0.03 | [19] -0.013 | [20] -0.019

HMOX2 (UniProt P30519)
Sequence of UniProt P30519 (P30519 whole entry, looked up): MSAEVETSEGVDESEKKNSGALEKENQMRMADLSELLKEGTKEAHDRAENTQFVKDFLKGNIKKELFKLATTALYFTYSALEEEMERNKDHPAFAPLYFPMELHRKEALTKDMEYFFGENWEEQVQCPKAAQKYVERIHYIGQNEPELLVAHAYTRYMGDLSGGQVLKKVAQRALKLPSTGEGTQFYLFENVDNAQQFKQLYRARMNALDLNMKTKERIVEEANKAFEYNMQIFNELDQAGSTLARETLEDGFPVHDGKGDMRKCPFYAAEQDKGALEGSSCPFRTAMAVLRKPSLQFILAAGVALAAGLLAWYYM
inactive: [1] 0.006 | [2] 0.048 | [3] 0.002 | [4] -0.08 | [5] -0.141 | [6] -0.006 | [7] 0.067 | [8] 0.003 | [10] 0.062 | [11] -0.022 | [12] -0.028 | [13] -0.094 | [14] -0.026 | [15] 0.018 | [16] 0.029 | [17] 0.023 | [18] 0 | [19] 0.013 | [20] -0.03
active: [9] 0.27

IFI30 (UniProt P13284)
inactive: [2] 0.007 | [3] 0.068 | [4] 0.015 | [5] 0.016 | [6] -0.049 | [7] 0.097 | [8] 0.002 | [9] 0.04 | [10] 0.044 | [11] 0.035 | [12] 0.127 | [13] -0.048 | [14] 0.083 | [15] -0.052 | [16] 0.03 | [17] 0.059 | [18] -0.052 | [19] 0.128 | [20] -0.028
active: [1] -0.41

GDI1 (UniProt P31150)
Sequence of UniProt P31150 (P31150 whole entry, looked up): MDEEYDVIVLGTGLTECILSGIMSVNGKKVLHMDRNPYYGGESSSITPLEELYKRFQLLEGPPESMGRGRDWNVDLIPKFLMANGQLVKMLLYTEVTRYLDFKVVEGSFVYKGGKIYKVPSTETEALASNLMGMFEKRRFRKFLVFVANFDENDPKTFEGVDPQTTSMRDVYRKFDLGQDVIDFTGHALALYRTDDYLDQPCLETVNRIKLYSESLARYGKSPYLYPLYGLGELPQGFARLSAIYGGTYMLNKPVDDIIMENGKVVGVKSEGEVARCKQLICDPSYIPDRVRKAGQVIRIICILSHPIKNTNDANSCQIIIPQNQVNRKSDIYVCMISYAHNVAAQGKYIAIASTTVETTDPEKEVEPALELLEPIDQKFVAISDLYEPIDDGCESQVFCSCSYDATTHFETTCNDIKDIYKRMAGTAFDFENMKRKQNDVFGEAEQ
inactive: [1] 0.002 | [2] 0.024 | [3] 0.001 | [4] 0.017 | [5] -0.053 | [6] -0.024 | [7] 0.035 | [8] 0.01 | [9] -0.06 | [10] 0.062 | [11] -0.018 | [12] -0.066 | [13] -0.051 | [14] -0.04 | [15] -0.016 | [16] 0.022 | [17] 0.014 | [18] -0.012 | [19] -0.037 | [20] -0.04

FHOD1 (UniProt Q9Y613)
inactive: [1] -0.187 | [2] -0.005 | [3] -0.089 | [4] -0.109 | [5] 0.044 | [6] -0.043 | [7] -0.238 | [8] -0.089 | [9] 0.041 | [10] -0.218 | [11] -0.075 | [12] -0.042 | [13] 0.179 | [14] 0.051 | [15] -0.103 | [16] 0.034 | [17] -0.073 | [18] 0.177 | [19] 0.23 | [20] -0.085

FERMT3 (UniProt Q86UX7)
inactive: [1] -0.022 | [2] 0.029 | [3] -0.036 | [4] -0.053 | [5] -0.075 | [6] -0.015 | [7] 0.029 | [8] -0.019 | [9] -0.087 | [10] 0.051 | [11] -0.055 | [12] -0.107 | [13] -0.106 | [14] -0.065 | [15] 0.032 | [16] 0.026 | [17] 0.067 | [18] -0.001 | [19] -0.048 | [20] -0.02

HADHA (UniProt P40939)
Sequence of UniProt P40939 (P40939 whole entry, looked up): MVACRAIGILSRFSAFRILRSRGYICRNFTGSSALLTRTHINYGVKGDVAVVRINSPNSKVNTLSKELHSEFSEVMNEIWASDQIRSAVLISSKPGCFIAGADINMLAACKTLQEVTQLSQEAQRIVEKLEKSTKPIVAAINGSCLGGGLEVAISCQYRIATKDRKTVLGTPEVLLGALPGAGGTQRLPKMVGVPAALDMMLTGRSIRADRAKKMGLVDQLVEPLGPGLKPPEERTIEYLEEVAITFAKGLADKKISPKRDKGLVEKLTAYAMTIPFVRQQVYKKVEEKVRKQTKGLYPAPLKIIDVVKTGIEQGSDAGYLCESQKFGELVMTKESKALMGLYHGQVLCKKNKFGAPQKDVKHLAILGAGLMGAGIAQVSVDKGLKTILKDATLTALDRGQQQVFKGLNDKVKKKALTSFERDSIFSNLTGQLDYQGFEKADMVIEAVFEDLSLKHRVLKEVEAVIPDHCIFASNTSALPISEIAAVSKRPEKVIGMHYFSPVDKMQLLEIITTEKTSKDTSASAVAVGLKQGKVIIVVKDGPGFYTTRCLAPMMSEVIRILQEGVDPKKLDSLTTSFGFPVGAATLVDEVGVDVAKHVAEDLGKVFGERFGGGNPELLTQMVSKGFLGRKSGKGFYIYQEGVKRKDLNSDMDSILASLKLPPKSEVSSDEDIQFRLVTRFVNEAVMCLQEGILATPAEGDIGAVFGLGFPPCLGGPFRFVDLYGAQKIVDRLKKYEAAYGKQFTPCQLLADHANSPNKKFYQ
active: [10] 0.685 | [19] 1.01
inactive: [1] 0.293 | [2] 0.097 | [3] 0.049 | [4] -0.078 | [5] -0.05 | [6] 0.036 | [7] 0.203 | [8] 0.069 | [9] -0.304 | [11] -0.035 | [12] 0.033 | [13] 0.131 | [14] 0.125 | [15] 0.045 | [16] -0.059 | [17] 0.018 | [18] -0.1 | [20] -0.007

HTATIP2 isoform 3 (UniProt Q9BUP3)
Sequence of UniProt Q9BUP3 (Q9BUP3 whole entry, looked up): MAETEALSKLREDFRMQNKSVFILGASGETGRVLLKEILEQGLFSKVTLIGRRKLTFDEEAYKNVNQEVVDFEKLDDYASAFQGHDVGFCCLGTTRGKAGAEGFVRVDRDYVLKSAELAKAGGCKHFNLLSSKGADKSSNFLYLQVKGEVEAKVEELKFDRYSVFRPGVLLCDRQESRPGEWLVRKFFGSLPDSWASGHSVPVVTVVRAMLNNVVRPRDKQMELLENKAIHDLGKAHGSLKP
inactive: [1] -0.143 | [2] -0.016 | [3] 0.116 | [4] -0.056 | [5] -0.046 | [6] -0.002 | [7] 0.031 | [8] 0.067 | [9] 0.106 | [10] -0.063 | [11] -0.047 | [12] 0.036 | [13] -0.07 | [14] -0.037 | [15] -0.006 | [16] 0.038 | [17] 0.05 | [18] 0.01 | [19] -0.066 | [20] -0.045
